Results on one compound are retold here after ChEMBL document CHEMBL1961873, “Compounds: GSK PKIS; Assays: Nanosyn kinase panel” (2012).

Assay [1] addresses Protein kinase C gamma type (Homo sapiens) (UniProt P05129). Particulars: at 1 µM.
In assay [2] the target is T1, Protein kinase C iota type (Homo sapiens) (UniProt P41743).
T1 sequence (whole entry): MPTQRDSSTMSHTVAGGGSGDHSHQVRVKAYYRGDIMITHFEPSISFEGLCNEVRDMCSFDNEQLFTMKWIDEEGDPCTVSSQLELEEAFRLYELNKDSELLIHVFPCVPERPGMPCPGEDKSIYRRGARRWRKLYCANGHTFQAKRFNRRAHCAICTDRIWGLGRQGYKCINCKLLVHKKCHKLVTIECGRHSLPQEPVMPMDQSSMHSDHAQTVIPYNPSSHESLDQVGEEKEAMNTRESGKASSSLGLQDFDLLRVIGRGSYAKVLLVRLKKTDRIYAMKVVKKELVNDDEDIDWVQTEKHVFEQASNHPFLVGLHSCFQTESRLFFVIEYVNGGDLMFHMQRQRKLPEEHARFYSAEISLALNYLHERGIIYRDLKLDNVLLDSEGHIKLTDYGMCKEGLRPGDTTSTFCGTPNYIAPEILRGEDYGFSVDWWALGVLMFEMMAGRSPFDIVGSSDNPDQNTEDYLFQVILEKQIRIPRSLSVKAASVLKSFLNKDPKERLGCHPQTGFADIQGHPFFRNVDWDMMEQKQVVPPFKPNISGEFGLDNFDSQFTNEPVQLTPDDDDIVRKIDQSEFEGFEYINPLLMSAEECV
To be noted: at 0.1 µM.

Assay [3] concerns the target T1, Protein kinase C iota type (Homo sapiens). To be noted: at 1 µM.
Assay [4] deals with Protein kinase C theta type (Homo sapiens) (UniProt Q04759). Particulars: at 0.1 µM.
Assay [5] has the same target. Particulars: at 1 µM.
Assay [6] addresses Protein kinase C beta type (Homo sapiens) (UniProt P05771). To be noted: at 0.1 µM.
The target is the same in assay [7]. Particulars: at 1 µM.
In assay [8] the target is T2, Serine/threonine-protein kinase D1 (Homo sapiens) (UniProt Q15139).
T2 sequence (whole entry): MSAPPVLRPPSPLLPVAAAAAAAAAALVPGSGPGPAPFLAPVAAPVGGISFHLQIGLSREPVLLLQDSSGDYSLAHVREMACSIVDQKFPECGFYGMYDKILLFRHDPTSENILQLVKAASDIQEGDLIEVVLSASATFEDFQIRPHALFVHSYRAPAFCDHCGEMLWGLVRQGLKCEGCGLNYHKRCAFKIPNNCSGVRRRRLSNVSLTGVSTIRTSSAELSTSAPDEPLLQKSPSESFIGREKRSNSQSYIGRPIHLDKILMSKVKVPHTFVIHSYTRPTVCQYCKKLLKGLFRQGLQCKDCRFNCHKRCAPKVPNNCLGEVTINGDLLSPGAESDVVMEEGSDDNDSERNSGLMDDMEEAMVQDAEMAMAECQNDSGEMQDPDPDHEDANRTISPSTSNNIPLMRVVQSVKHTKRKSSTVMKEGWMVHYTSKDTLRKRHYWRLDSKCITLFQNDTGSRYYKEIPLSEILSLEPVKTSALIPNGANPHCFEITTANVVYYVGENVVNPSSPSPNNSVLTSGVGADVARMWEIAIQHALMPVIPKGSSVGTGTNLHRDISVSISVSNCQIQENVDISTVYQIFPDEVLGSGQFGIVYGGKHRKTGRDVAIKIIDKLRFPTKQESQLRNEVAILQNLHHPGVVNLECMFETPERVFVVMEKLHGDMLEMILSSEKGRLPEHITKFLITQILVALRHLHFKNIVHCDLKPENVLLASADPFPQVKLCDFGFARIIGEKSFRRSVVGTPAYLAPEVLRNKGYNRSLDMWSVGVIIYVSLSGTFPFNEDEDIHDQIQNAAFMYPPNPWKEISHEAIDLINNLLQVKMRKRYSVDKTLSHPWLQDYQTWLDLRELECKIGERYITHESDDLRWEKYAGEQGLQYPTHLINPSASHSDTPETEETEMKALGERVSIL
Particulars: at 0.1 µM.

In assay [9] the target is T2, Serine/threonine-protein kinase D1 (Homo sapiens). Particulars: at 1 µM.
The target in assay [10] is T3, Serine/threonine-protein kinase D2 (Homo sapiens) (UniProt Q9BZL6).
T3 sequence (whole entry): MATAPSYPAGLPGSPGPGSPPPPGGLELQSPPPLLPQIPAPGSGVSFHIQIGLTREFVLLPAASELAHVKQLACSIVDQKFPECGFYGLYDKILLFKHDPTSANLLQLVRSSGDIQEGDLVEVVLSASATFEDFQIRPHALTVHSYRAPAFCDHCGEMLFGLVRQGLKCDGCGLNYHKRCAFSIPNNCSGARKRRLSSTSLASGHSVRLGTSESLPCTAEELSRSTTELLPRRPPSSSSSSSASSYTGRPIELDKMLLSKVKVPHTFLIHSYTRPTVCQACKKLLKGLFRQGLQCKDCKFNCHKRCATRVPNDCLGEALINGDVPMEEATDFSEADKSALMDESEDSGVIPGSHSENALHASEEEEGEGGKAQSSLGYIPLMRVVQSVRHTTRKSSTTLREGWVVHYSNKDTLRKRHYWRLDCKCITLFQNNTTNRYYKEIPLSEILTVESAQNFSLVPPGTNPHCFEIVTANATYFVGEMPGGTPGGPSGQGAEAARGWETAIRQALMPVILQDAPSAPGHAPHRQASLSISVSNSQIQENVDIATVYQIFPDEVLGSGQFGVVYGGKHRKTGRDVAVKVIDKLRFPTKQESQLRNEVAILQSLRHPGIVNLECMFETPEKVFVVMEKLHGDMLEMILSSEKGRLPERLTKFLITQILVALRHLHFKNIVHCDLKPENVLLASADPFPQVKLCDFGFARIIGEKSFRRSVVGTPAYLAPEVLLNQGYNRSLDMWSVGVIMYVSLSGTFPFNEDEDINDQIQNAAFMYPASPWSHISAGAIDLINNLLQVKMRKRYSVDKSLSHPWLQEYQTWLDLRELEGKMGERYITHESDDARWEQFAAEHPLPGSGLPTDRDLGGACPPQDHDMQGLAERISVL
To be noted: at 0.1 µM.

For assay [11], the target named is T3, Serine/threonine-protein kinase D2 (Homo sapiens). To be noted: at 1 µM.
For assay [12], the target named is T4, Serine/threonine-protein kinase D3 (Homo sapiens) (UniProt O94806).
T4 sequence (whole entry): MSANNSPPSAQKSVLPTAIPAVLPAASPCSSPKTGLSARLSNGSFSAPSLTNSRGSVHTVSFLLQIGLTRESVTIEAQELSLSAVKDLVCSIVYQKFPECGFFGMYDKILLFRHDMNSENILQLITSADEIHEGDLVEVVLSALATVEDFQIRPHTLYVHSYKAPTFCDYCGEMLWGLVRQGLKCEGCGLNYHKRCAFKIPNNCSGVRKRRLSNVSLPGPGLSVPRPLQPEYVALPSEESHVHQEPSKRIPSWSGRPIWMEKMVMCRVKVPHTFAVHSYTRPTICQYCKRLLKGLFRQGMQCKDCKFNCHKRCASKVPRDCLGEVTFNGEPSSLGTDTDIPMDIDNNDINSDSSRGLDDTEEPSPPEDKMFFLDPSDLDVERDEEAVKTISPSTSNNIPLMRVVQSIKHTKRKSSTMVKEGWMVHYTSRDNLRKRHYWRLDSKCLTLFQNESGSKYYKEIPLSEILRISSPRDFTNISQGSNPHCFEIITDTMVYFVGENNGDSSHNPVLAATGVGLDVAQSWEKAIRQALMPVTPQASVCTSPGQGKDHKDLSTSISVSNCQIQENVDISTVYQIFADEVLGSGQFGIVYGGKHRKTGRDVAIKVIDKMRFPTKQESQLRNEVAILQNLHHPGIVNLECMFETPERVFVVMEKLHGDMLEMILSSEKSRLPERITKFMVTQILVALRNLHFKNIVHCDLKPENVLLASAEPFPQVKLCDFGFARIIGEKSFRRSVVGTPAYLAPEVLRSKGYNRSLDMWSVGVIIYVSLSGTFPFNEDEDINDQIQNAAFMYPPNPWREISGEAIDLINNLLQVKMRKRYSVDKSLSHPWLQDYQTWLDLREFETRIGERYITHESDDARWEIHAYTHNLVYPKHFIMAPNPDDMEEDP
Particulars: at 0.1 µM.

The target of assay [13] is T4, Serine/threonine-protein kinase D3 (Homo sapiens). To be noted: at 1 µM.
In assay [14] the target is T5, cGMP-dependent protein kinase 1 (Homo sapiens) (UniProt Q13976).
T5 sequence (whole entry): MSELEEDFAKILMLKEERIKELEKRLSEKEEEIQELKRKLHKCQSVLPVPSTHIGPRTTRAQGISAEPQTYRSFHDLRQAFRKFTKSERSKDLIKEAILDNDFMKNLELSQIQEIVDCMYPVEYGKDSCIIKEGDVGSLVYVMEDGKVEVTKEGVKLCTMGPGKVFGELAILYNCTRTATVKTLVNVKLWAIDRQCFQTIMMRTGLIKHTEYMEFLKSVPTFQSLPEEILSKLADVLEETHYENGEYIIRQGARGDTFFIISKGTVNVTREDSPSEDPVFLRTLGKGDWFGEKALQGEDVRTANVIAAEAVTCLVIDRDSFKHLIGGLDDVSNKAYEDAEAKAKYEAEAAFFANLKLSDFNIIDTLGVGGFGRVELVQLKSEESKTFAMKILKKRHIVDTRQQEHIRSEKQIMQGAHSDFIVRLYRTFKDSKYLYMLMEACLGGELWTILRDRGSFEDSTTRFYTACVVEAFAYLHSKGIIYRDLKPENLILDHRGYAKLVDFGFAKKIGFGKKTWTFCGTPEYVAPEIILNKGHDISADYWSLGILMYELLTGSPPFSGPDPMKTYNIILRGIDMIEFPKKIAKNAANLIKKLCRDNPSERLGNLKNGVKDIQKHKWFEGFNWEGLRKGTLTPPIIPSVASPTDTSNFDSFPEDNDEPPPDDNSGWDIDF
To be noted: at 0.1 µM.

Assay [15] concerns the target T5, cGMP-dependent protein kinase 1 (Homo sapiens). To be noted: at 1 µM.
The target of assay [16] is T6, cGMP-dependent protein kinase 2 (Homo sapiens) (UniProt Q13237).
T6 sequence (whole entry): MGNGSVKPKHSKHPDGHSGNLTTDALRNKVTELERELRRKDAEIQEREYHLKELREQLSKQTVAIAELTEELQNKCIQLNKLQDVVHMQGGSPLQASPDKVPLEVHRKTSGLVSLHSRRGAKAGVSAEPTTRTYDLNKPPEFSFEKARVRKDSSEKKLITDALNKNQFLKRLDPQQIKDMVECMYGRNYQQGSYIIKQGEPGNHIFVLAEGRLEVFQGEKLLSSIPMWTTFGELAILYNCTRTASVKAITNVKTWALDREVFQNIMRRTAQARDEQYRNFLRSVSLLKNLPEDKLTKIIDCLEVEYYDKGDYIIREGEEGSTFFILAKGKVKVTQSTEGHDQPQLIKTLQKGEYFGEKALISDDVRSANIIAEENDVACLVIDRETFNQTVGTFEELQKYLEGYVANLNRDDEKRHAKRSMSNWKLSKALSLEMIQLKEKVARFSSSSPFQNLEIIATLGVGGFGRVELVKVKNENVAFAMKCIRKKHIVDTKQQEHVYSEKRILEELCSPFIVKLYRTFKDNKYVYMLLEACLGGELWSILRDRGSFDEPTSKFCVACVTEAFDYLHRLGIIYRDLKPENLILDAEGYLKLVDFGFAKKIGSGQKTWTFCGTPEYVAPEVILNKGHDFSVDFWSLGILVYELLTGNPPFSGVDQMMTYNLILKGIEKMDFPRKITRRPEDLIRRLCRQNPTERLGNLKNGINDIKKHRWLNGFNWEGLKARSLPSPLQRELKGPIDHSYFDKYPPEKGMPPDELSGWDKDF
Particulars: at 0.1 µM.

The target in assay [17] is T6, cGMP-dependent protein kinase 2 (Homo sapiens). To be noted: at 1 µM.
Assay [18] deals with T7, cAMP-dependent protein kinase catalytic subunit PRKX (Homo sapiens) (UniProt P51817).
T7 sequence (whole entry): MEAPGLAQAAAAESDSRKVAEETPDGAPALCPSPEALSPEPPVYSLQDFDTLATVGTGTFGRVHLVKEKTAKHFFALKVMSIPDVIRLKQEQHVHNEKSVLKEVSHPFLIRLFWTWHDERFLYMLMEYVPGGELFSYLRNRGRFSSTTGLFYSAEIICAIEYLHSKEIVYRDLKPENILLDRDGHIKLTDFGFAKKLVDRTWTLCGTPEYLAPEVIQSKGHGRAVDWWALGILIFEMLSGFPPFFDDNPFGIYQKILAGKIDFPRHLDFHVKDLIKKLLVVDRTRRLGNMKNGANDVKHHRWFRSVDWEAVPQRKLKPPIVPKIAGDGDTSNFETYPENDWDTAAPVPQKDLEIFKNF
Particulars: at 0.1 µM.

Assay [19] has as its target T7, cAMP-dependent protein kinase catalytic subunit PRKX (Homo sapiens). Particulars: at 1 µM.
Assay [20] has as its target Rho-associated protein kinase 1 (Homo sapiens) (UniProt Q13464). To be noted: at 0.1 µM.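 Note: values are mean percent inhibition of ROCK1.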

“And” between values parts separate entries of the source, which are not always exact repeats. Identical values can stand only once.

Sequence of Protein kinase C beta type (Homo sapiens) (P05771 2-671 limits assumed): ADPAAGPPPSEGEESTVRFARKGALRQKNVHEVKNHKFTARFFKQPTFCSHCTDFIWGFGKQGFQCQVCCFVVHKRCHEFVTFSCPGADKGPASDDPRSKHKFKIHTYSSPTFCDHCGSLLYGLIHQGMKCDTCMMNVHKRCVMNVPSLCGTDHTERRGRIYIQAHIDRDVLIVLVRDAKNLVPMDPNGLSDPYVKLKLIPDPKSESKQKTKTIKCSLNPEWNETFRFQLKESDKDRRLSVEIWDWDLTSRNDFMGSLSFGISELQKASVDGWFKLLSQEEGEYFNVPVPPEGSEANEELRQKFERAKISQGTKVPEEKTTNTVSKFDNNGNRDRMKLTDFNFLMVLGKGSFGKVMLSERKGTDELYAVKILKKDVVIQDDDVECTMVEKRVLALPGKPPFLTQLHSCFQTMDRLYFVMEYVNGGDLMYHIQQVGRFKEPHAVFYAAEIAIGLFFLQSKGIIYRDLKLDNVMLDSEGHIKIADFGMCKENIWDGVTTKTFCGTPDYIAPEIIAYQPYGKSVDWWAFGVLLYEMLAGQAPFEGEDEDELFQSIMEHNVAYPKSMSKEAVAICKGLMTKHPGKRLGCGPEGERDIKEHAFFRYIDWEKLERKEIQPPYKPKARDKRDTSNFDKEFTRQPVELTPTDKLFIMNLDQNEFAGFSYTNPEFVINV
Sequence of Protein kinase C theta type (Homo sapiens) (Q04759 whole entry, looked up): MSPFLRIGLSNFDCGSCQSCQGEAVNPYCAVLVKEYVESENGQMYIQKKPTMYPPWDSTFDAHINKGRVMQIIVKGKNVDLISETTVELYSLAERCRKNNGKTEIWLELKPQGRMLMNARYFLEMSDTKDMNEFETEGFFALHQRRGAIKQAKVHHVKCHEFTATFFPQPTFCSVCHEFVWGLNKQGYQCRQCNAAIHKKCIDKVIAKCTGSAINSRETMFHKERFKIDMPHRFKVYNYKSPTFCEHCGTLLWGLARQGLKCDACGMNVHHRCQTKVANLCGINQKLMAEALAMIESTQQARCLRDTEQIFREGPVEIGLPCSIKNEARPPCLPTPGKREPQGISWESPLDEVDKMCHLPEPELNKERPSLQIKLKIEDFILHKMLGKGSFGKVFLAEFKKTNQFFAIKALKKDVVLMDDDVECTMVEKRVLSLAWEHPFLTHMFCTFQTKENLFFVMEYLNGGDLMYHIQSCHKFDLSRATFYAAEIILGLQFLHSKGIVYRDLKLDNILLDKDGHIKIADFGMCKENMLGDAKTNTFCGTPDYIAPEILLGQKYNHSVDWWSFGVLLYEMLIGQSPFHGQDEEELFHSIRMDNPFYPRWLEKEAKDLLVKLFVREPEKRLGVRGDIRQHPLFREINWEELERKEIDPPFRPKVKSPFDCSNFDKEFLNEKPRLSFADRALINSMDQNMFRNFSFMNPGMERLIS
Sequence of Rho-associated protein kinase 1 (Homo sapiens) (Q13464 2-1354 limits assumed): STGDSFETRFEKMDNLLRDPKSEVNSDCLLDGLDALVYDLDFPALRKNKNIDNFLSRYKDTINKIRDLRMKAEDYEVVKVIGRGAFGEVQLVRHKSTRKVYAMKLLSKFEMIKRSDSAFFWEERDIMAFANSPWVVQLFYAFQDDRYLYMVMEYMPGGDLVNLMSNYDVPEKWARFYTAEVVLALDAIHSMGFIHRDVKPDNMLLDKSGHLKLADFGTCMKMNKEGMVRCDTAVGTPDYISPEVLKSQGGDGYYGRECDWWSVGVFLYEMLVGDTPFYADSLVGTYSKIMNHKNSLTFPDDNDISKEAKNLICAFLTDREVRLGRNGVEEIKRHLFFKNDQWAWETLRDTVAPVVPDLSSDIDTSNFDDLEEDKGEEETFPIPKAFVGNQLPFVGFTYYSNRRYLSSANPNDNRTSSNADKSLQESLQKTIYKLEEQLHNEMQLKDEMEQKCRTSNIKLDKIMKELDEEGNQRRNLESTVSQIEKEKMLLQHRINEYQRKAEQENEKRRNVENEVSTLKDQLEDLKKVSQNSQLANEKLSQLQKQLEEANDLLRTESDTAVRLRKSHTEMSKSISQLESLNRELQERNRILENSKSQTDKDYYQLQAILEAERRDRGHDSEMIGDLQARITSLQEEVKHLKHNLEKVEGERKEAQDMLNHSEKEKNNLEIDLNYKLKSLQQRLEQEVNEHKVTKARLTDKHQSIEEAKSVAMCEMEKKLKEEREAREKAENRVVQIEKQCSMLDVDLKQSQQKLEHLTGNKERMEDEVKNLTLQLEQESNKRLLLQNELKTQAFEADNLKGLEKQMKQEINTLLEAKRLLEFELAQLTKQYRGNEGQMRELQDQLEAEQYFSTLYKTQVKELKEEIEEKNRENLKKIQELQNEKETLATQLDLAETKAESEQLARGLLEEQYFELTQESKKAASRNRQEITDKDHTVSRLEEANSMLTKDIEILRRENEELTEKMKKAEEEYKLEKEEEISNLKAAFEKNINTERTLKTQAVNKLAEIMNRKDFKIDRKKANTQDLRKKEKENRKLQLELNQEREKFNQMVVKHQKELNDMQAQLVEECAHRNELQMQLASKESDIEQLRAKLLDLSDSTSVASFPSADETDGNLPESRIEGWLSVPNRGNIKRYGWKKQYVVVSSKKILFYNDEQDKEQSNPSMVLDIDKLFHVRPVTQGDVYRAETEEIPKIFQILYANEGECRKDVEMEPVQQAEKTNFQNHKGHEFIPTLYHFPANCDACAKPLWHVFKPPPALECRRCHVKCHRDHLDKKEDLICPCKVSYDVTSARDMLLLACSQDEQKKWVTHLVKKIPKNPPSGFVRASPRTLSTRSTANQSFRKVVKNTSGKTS

Turning to `Nc1nccc(-c2c(-c3ccc(F)cc3)ncn2C2CCNCC2)n1`, the inhibition in assay [1] was 8.84% and 8.7%; in assay [2] it was -1.01% and 0.25%; in [3], 0.48% and 1.35%; in assay [4], -1.64% and -0.14%; in [5] it was -0.41% and 0.45%; in [6] it was 3.39% and 5.75%. Besides, the inhibition in assay [7] is 28.4% and 33.6%; in assay [8] it was -0.71% and 3.19%; in assay [9] it was 26.6% and 34.1%; in assay [10], -0.79% and 3.35%; in assay [11], 29.1% and 38.3%; in [12], -2.12% and 2.32%. For the same compound, the inhibition in [13] is 17.6% and 25.6%; in assay [14] it was -1.2% and -1.11%; in [15] it was -1.21% and 1.73%; in assay [16] it was -2.2% and 1.13%; in assay [17] it was 3.3% and 1.57%; in [18] it was -1.45% and 1.45%. The inhibition in [19] is -1.91% and 2.45%; in assay [20] it was -0.99% and 1.19%.
